{
  "source": "PubChem BioAssay",
  "note": "Active and inactive are the calls of the source.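 Rule for the calls: active = mean inhibition over 43.08%, the solvent-only control mean plus 3 SD; inactive = the rest.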 Square brackets hold non-standard residues; d marks the D form. Peptide text beside a SMILES is read from it. NMeY = CN[C@@H](Cc1ccc(O)cc1)C(=O)O; NMeF = CN[C@@H](Cc1ccccc1)C(=O)O; 2Abz = Nc1ccccc1C(=O)O",
  "data": [
    {"molecular_target": "Nuclear receptor coactivator 3 (Homo sapiens) (UniProt Q9Y6Q9)", "sequence (Q9Y6Q9 whole entry, looked up, the tested form may be a part)": "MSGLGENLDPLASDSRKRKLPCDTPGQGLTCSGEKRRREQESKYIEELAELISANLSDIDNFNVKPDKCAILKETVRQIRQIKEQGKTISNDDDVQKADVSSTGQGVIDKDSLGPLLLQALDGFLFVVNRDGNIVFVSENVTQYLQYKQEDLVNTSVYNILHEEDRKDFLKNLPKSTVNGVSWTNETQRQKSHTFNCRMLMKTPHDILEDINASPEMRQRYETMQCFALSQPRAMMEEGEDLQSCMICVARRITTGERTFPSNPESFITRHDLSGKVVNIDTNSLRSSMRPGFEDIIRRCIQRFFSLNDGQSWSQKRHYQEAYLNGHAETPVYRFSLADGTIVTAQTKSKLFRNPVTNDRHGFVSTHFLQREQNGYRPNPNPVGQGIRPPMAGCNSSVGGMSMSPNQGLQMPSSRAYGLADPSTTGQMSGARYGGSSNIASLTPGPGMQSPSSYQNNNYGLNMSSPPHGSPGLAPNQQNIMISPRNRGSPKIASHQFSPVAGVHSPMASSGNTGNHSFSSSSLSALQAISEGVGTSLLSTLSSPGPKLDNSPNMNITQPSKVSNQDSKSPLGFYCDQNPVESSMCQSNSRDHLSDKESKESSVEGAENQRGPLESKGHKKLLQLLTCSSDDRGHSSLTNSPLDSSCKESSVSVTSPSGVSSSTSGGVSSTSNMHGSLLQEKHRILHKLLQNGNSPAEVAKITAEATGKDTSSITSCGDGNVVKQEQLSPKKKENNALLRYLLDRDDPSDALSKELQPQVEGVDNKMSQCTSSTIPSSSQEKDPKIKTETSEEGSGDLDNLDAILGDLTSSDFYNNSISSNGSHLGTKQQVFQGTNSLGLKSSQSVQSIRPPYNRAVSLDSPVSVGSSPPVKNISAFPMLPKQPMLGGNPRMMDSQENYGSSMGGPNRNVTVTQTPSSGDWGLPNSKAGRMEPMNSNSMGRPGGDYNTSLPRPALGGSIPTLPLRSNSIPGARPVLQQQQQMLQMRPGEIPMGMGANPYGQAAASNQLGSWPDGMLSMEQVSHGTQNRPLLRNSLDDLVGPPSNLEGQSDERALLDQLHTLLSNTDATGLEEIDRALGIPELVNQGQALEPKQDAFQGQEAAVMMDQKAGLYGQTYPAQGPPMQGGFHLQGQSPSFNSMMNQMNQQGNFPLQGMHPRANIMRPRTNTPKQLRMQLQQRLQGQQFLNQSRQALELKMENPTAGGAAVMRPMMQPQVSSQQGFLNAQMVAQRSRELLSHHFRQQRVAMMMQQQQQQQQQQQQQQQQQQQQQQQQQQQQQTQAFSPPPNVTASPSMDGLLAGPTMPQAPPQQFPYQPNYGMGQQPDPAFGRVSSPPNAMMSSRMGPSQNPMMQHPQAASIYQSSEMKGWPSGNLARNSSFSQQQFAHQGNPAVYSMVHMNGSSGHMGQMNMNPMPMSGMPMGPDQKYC", "experiment": "NCOA3 GAL4-fusion reporter inhibition – cell-based, luminescence, quadruplicate, confirmation (AID 588792);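 note: 0% = DMSO treated cells and 100% = gossypol at 36 µM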", "details": "HEK293 GAL4-SRC3 luciferase reporter, at 3.6 µM, active compounds read high", "values": [
      {"smiles": "COc1ccc2c(c1)-c1c(ssc1=S)C(C)(C)N2S(=O)(=O)c1ccc(C)cc1", "inhibition": "2.95% (inactive)"},
      {"smiles": "CCSc1nnc(NC(=O)C(CC)(C(F)(F)F)C(F)(F)F)s1", "inhibition": "7.54% (inactive)"},
      {"smiles": "CC(C)c1ccc(NC(=O)C2CCCN(S(=O)(=O)c3cccnc3)C2)cc1", "note": "(stereo not given)", "inhibition": "-12.3% (inactive)"},
      {"smiles": "Cc1ccc(/C=C/C(O)=C2/C(=O)N(C)C3(C)CC2c2ccccc2O3)cc1", "note": "(stereo not given)", "inhibition": "20.3% (inactive)"},
      {"smiles": "CC(C(=O)c1ccc(-c2ccccc2)cc1)[n+]1ccccc1", "note": "(stereo not given)", "inhibition": "5.63% (inactive)"},
      {"smiles": "Cc1cc(C)n(-c2ccc(C(=O)Nc3cccc(S(=O)(=O)N(C)C)c3)cc2)n1", "inhibition": "-2.01% (inactive)"},
      {"smiles": "CCOc1ccc(N2C(=O)C(CC(=O)Nc3ccccc3)N(Cc3ccccn3)C2=S)cc1", "note": "(stereo not given)", "inhibition": "9.7% (inactive)"},
      {"smiles": "O=C(COc1ccc(Cl)cc1)Nc1ccc(C(=O)NCc2cccnc2)cc1", "inhibition": "55.6% (active)"},
      {"smiles": "CC(C)(CC(=O)O)CC(=O)Nc1ccc(Oc2ccc(C(C)(C)C)cc2)nc1", "inhibition": "3.47% (inactive)"},
      {"smiles": "CCCCc1nc2ccccc2c(N)c1CCC", "note": "(tested in a mixture with another compound)", "inhibition": "8.62% (inactive)"},
      {"smiles": "COc1ccc2c(O)c(-c3c(C)cc(C)cc3C)c(=O)[nH]c2c1", "inhibition": "-14.3% (inactive)"},
      {"smiles": "CCCn1c(N)c(C(=O)CSc2ncc(C(F)(F)F)cc2Cl)c(=O)[nH]c1=O", "inhibition": "14.6% (inactive)"},
      {"smiles": "CC(C)C[C@@H]1NC(=O)[C@H](Cc2ccccc2)N(C)C(=O)[C@H](C)NC(=O)c2ccccc2NC(=O)[C@H](Cc2ccc(O)cc2)N(C)C1=O", "note": "(cyclo([2Abz]A[NMeF]L[NMeY]))", "inhibition": "18.1% (inactive)"},
      {"smiles": "CCN(CC)C(=O)c1[nH]cnc1C(=O)N[C@@H](CCCCNC(=O)OC(C)(C)C)C(=O)OC(C)(C)C", "inhibition": "3.8% (inactive)"},
      {"smiles": "O=C(N/N=C\\c1cc(Br)ccc1O)c1ccc(S(=O)(=O)N2CCCCC2)cc1", "inhibition": "72.3% (active)"},
      {"smiles": "C/C(=N\\NC(N)=S)C1C2C3CC4C5CC(C42)C1C53", "note": "(stereo not given)", "inhibition": "28.5% (inactive)"},
      {"smiles": "Clc1ccc(-c2c[n+](Cc3ccc(Cl)cc3Cl)c3n2CCCCC3)cc1", "inhibition": "6.98% (inactive)"},
      {"smiles": "Cc1ccc(-c2nc(CS(=O)CC(=O)NCCCN3CCN(Cc4ccccc4)CC3)c(C)o2)cc1", "note": "(stereo not given)", "inhibition": "20.1% (inactive)"},
      {"smiles": "Cc1ccccc1OCCNC(=O)c1ccccc1Sc1ccccc1C#N", "inhibition": "6.19% (inactive)"},
      {"smiles": "Cc1cc(C(C)(C)C)cc(C)c1Cn1c2[n+](c3ccc(C(F)(F)F)cc31)CCCCC2", "inhibition": "11% (inactive)"},
      {"smiles": "NC(=O)c1sc2nc3c(c(-c4ccco4)c2c1N)CCCC3", "inhibition": "59.8% (active)"},
      {"smiles": "C=CC[C@@H](CC(=O)NCCO)C(=O)NC[C@H](OC(=O)[C@@H](CC=C)Cc1ccc(F)cc1)c1ccccc1", "inhibition": "16.2% (inactive)"},
      {"smiles": "O=[N+]([O-])c1ccc(N=Nc2c(Cl)cc(O)cc2Cl)cc1", "inhibition": "13.9% (inactive)"},
      {"smiles": "Cc1cccc(NC(=O)c2cc(-c3cccnc3)nc3c(C)cccc23)n1", "inhibition": "7.37% (inactive)"},
      {"smiles": "COCCNC(=O)c1cc(-c2ccccn2)nc2ccc(S(=O)(=O)N3CCC(C)CC3)cc12", "inhibition": "30.4% (inactive)"}
    ]}
  ]
}
